This note sets out measurements from PubChem BioAssay.

The assay concerns Human papillomavirus type 1a protein E7 (residues 44-93). Nature of the assay: small molecules binding HPV E7 44-93 – biochemical, small-molecule microarray, residues 44-93, 635 nm fluorescence, primary screen (AID 1108).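 Also: E7 fragment applied at 1 µg/mL in TBST for 1 h at 4 C; score combines spot fluorescence with its signal to noise ratio.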 Particulars: fluorescence 635 nm, higher = more signal.
As for `CCOC(=O)[C@H](Cc1ccccc1)NC(=O)CCC1CC(OC(=O)NCc2cccc3ccccc23)CC2(CCCC(COC(=O)NCc3ccc4c(c3)OCO4)O2)O1` (stereo partly specified), the composite z-score was determined as 0.524.

`COc1cccc([C@H]2Oc3ccc(OC)cc3C(=NO[C@@H](C)c3cc(-c4c(C)cc(C)cc4C)no3)[C@@H]2O)c1`: the composite z-score was -0.355.

Take `CC(=O)OC[C@H]1O[C@H](C#CCCc2ccccc2)C=C[C@@H]1OC(C)=O`: the composite z-score is -0.515.

In turn, `CC(C)=NO[C@@H](C)c1cn([C@H](CO)Cc2ccccc2)nn1` gave a composite z-score of 0.833.

In the case of `COC(=O)C(C(=O)OC)C1CCCC(=O)C1` (stereo unspecified), the composite z-score was found to be 0.549.

In turn, `COC(=O)CC=C[C@@H](C)[C@@H](C=NOC[C@@H](C)[C@H](OCc1ccccc1)C(C)C)OC` returned a composite z-score of 0.281.

`COc1ccc(O[C@H]2C=C[C@@H](c3ccccc3)O[C@@H]2COC(=O)NCc2cccc3ccccc23)cc1` yielded a composite z-score of 0.125.

Regarding `CC(C)CON=C1C[C@@H](O)[C@@H](O)[C@@H]2[C@@H]3C(=O)N(C(C)(C)C)C(=O)[C@@H]3CC[C@@H]12`, the composite z-score is -0.219.

Regarding `CON=C(C)CCN1CCCCc2nc(C)c(C)cc21`, the composite z-score is -0.111.

With `O=C1[C@H]2[C@H]3[C@H](O)[C@H](O)CC(=NO[C@@H]4O[C@H](CO)[C@@H](O)[C@H](O)[C@H]4O)[C@@H]3CC[C@H]2C(=O)N1C[C@@H]1CCCO1`, the composite z-score amounted to 1.3.

The compound `CCN1C(=O)[C@H]2[C@@H]3C(=CC[C@H]2C1=O)C(=O)[C@H]1O[C@H]1[C@H]3O` yielded a composite z-score of 0.53.

On to `CC=CC1=C(CO)[C@H](O)[C@H]2O[C@H]2[C@@H]1O`, for which the composite z-score is -0.342.

`CC(=O)OC[C@H]1O[C@H](CC=NOC[C@@H](O)[C@H]2O[C@@H]3OC(C)(C)O[C@@H]3[C@H]2O)C=C[C@@H]1OC(C)=O` returned a composite z-score of 0.836.

Regarding `CO[C@H]1COC(=O)CC=C[C@H](C)[C@H](OC)COC(=O)[C@@H](C)NC(=O)CC=C[C@@H]1C`, the composite z-score was -2.87.

With `C#CCCCON=C1C[C@@H](O)[C@@H](O)[C@@H]2[C@@H]3C(=O)N([C@@H](C)c4ccccc4)C(=O)[C@@H]3CC[C@@H]12`, the composite z-score is -0.31.

As for `C=CC[C@@H]1C=C[C@H](ON=C(C)CCN2CCCc3nc(C)c(C)cc32)[C@@H](CO)O1`, the composite z-score worked out at 0.298.

As for `CCOC(=O)[C@H](CC(C)C)NC(=O)CCC1CC(OC(=O)NCCc2ccc(F)cc2)CC2(CCCC(COC(=O)NCCOC)O2)O1` (stereo partly specified), the composite z-score is 1.34.

On to `CC(CCC(=O)OC[C@H]1O[C@H](C#Cc2ccccc2)C=C[C@@H]1Oc1ccc(C)cc1)=NOC[C@@H](C)[C@H](OCc1ccccc1)C(C)C`, for which the composite z-score was -1.89.

Compound `COc1ccc(O[C@H]2C=C[C@@H](c3ccccc3)O[C@@H]2CO)cc1` registered a composite z-score of -0.438.

`CCOC(=O)CCN1C(=O)[C@H]2[C@H]3[C@H](O)[C@H](O)CC(=NOCC(C)C)[C@@H]3CC[C@H]2C1=O` came in with a composite z-score of -0.998.

In turn, `CO[C@H]1COC(=O)[C@H](CCSC)NC(=O)CC=C[C@@H](C)[C@H](OC)COC(=O)[C@@H](OCc2ccccc2)C=C[C@@H]1C` had a composite z-score of 0.176.

With `CC(CCC(=O)OC[C@H]1O[C@H](C#Cc2ccccc2)C=C[C@@H]1Oc1ccc(C)cc1)=NO[C@@H](C)c1cc(-c2c(C)cc(C)cc2C)no1`, the composite z-score is -0.612.

Compound `CC(C)[C@@H](OCc1ccccc1)[C@H](C)C=NO[C@H](C)c1cn([C@@H]2COC[C@H]2O)nn1` showed a composite z-score of 1.27.

Compound `CCOC(=O)CCN1C(=O)[C@H]2[C@H]3[C@H](O)[C@H](O)CC(=O)[C@@H]3CC[C@H]2C1=O` had a composite z-score of 0.555.

In the case of `COC(OC)[C@@H](C)[C@H](OC)[C@@H](C)[C@H](OC)c1ccccc1`, the composite z-score was -0.567.

For `C=CC[C@@H]1C=C[C@H](ON=C(C)CCN2CCCCc3nc(C)c(C)cc32)[C@@H](CO)O1`, the composite z-score is 0.322.

Compound `CC(C)=CCCC(C)=CCON=C1C[C@@H](O)[C@@H](O)[C@@H]2[C@@H]3C(=O)N(Cc4ccc5c(c4)OCO5)C(=O)[C@@H]3CC[C@H]12` came in with a composite z-score of 1.38.

The compound `COc1cccc([C@H]2Oc3ccc(OC)cc3C(=NOCC[C@@H]3C=C[C@H](OC(C)=O)[C@@H](COC(C)=O)O3)[C@@H]2O)c1` came in with a composite z-score of 0.687.

Turning to `COC(=O)[C@H](C)NC(=O)CCC1CC(OC(=O)NCc2ccc3c(c2)OCO3)CC2(CCCC(COC(=O)NCCC(C)C)O2)O1` (stereo partly specified), the composite z-score turned out to be 1.37.

Consider `O=C1[C@H]2CCn3c(=O)n(-c4ccccc4)c(=O)n3[C@H]2[C@H](O)[C@@H]2O[C@H]12`, for which the composite z-score was -0.453.

`C[C@]12CCC3c4ccc(OCC5CO5)cc4CCC3C1CC[C@@H]2O` (stereo partly specified) registered a composite z-score of 0.629.

Turning to `CCN1C(=O)[C@H]2[C@H]3[C@H](O)[C@H](O)CC(=NNC(=O)OCc4ccccc4)[C@H]3CC[C@H]2C1=O`, the composite z-score was 0.663.

As for `CCN1C(=O)[C@H]2[C@H]3[C@H](O)[C@H](O)CC(=NOCC=C(C)CCC=C(C)C)[C@@H]3CC[C@H]2C1=O`, the composite z-score was found to be 0.57.

In the case of `CCOC(=O)[C@H](Cc1ccccc1)NC(=O)CCC1CC(OC(=O)NCc2cccc3ccccc23)CC2(CCCC(COC(=O)NCCc3ccccc3OC)O2)O1` (stereo partly specified), the composite z-score is 0.881.

Turning to `CON=C1c2cc(OC)ccc2O[C@H](c2cccc(OC)c2)[C@H]1O`, the composite z-score was 0.365.

Turning to `CCOC(=O)[C@H](CC(C)C)NC(=O)CCC1CC(OC(=O)NCc2ccc3c(c2)OCO3)CC2(CCCC(COC(=O)NCCC(C)C)O2)O1` (stereo partly specified), the composite z-score was -0.527.
